Results filed as inconclusive are left out. Entries that show only a call come without a potency. Activity calls are given as the source filed them. Calls come from the whole dose curve; as a rule, active = well fitted inhibition curve with a large enough effect; inconclusive = small, poorly fitted or top-dose-only effect; inactive = flat fitted curve, though single readings scatter.
What was measured:
[1] = molecular target: Glutathione peroxidase 1 (Homo sapiens) (UniProt P07203); assay: Primary qHTS Assay for Inhibitors of Recombinant Selenoprotein Glutathione Peroxidase 1 (GPX1) (AID 1845191)
Method in brief: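 GPX1 10 nM, GR 100 nM, GSH 1 mM, NADPH 0.5 mM, CHP 0.5 mM (final). 30-min cpd preincubation, RT. Ex340/Em450 read t=0, t=15 min.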

[2] = molecular target: Phospholipid hydroperoxide glutathione peroxidase GPX4 (Homo sapiens) (UniProt P36969); assay: Primary qHTS Assay for Inhibitors of Recombinant Selenoprotein Glutathione Peroxidase 4 (GPX4) (AID 1845192)
Method in brief: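 qHTS, GR-coupled: GPX4 200 nM + cpd 30 min RT → GSH 1 mM, NADPH 0.5 mM, GR 100 nM → CHP 0.5 mM start; fluor 340/450 at t0 and t15 min; no-enzyme wells as control.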
Note: nearly all actives have a fitted effect of over 65% in size.
Potency is the fitted concentration of half-maximal effect.

Glutathione peroxidase 1 (Homo sapiens), sequence (P07203 whole entry, looked up): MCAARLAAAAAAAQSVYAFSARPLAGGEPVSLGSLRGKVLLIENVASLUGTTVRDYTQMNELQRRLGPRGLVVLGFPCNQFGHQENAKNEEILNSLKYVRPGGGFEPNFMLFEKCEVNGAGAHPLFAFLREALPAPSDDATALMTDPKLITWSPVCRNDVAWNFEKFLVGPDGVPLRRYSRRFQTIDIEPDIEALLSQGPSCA
Phospholipid hydroperoxide glutathione peroxidase GPX4 (Homo sapiens), sequence (P36969 whole entry, looked up): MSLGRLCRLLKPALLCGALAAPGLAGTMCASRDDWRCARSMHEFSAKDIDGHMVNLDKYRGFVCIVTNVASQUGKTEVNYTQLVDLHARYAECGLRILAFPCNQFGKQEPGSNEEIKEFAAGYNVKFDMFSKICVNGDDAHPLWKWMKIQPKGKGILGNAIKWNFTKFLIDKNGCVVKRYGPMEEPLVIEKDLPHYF

Row | SMILES | Potency [1] | Potency [2]
1 | CN1CC(=O)N/C1=N/C(=O)Nc1cccc(Cl)c1 | inactive | inactive
2 | COC(=O)c1c(C)[nH]c(C)c1C(=O)c1ccccc1Cc1ccccc1 | inactive | inactive
3 | CC(=O)N[C@H](C(=O)O)C(C)(C)SN=O | inactive | inactive
4 | NC(=O)C1=CN(C2OC(COP(=O)(O)OP(=O)(O)OC[C@H]3O[C@@H](n4cnc5c(N)ncnc54)[C@H](OP(=O)(O)O)[C@@H]3O)C(O)C2O)C=CC1 (some centres undefined) | inactive | inactive
5 | CCCCCCOc1ccccc1C(N)=O | inactive | inactive
6 | C[N+](C)(C)CCOP(=O)(O)OP(=O)([O-])OC[C@H]1O[C@@H](n2ccc(N)nc2=O)[C@H](O)[C@@H]1O | inactive | inactive
7 | CC[C@H]1OC(=O)[C@H](C)[C@@H](O[C@H]2C[C@@](C)(OC)[C@@H](O)[C@H](C)O2)[C@H](C)[C@@H](O[C@@H]2O[C@H](C)C[C@H](NC)[C@H]2O)[C@](C)(O)C[C@@H](C)CN(C)[C@H](C)[C@@H](O)[C@]1(C)O | inactive | inactive
8 | CCCCCCCC/C=C\CCCCCCCC(=O)NCCO | inactive | inactive
9 | O=C(/C=C/c1ccc(O)cc1)c1ccc(O)cc1O | inactive | inactive
10 | Cn1c(=O)c2[nH]c(-c3ccccc3)nc2n(C)c1=O | inactive | inactive
11 | N.N.N.N.N.N.N.N.N.N.N.N.N.N.O.O.[Ru+4].[Ru+5].[Ru+5] | inactive | inactive
12 | CO/N=C(\C(=O)N[C@@H]1C(=O)N2C(C(=O)O)=C(COC(C)=O)CS[C@H]12)c1csc(N)n1 | 8.06 µM (active) | inactive
13 | Fc1cccc(/C=N/N=C/c2cccc(F)c2)c1 | inactive | inactive
14 | CN(C)c1nc2c(Br)c(Br)c(Br)c(Br)c2[nH]1 | inactive | 
15 | O=C1NC(=O)c2c1c(-c1ccccc1)cc1[nH]c3ccc(O)cc3c21 | inactive | inactive
16 | NO | inactive | inactive
17 | CNC(=O)c1c(I)c(NC(=O)CCCCC(=O)Nc2c(I)c(C(=O)O)c(I)c(C(=O)NC)c2I)c(I)c(C(=O)O)c1I | inactive | inactive
18 | O=C(O)c1cc(=O)c2c(Cl)cc(Cl)cc2[nH]1 | inactive | inactive
19 | CC(C)(NS(=O)(=O)c1ccc(Oc2ccc(F)cc2)cc1)C(=O)NO | inactive | inactive
20 | O=C(c1ccc(Cl)cc1)N1CCN(c2ccc([N+](=O)[O-])c3ncccc23)CC1 | inactive | inactive
21 | CSc1nc(N)c2ncn([C@@H]3O[C@H](COP(=O)(O)OP(=O)(O)OP(=O)(O)O)[C@@H](O)[C@H]3O)c2n1 | inactive | inactive
22 | O=C(/C=C/c1ccc(O)c(O)c1)OCCc1ccccc1 | inactive | inactive
23 | Brc1c(Br)c(Br)c2n[nH]nc2c1Br | inactive | inactive

Row | SMILES | Potency [1] | Potency [2]
24 | Cn1cc(C2=C(c3ccc(Cl)cc3Cl)C(=O)NC2=O)c2ccccc21 | inactive | inactive
25 | CCCCCCCCCCCCOCCO | inactive | inactive
26 | CN(C)CCn1nnnc1SCC1=C(C(=O)O)N2C(=O)[C@@H](NC(=O)Cc3csc(N)n3)[C@H]2SC1 | 4.53 µM (active) | 12.6 µM (active)
27 | O=C(CCCCCN1CCN(c2ccccc2-c2ccccc2)CC1)NC1CCCc2ccccc21 (centres undefined) | inactive | inactive
28 | CC(C)(C)c1ccc(S(=O)(=O)/C=C/C#N)cc1 | inactive | inactive
29 | N#C/C(=C\c1ccc(O)c(O)c1)C(=O)c1ccc(O)c(O)c1 | inactive | inactive
30 | O=C(O)CNC(=O)C(CS)Cc1ccccc1 (centres undefined) | inactive | inactive
31 | O=C(O)[C@H](O)[C@@H](O)[C@H](O)[C@H](O)CO | inactive | inactive
32 | c1cnc2c(c1)ccc1cccnc12 | inactive | inactive
33 | Oc1ccc(C2CNCc3sccc32)cc1O (centres undefined) | inactive | inactive
34 | Cc1cc2c(cc1Cl)N(C(=O)Nc1ccc(Oc3cccnc3C)nc1)CC2 | inactive | inactive
35 | CCCCCCCCCCCCCCCC(=O)OC(CC(=O)O)C[N+](C)(C)C (centres undefined) | inactive | inactive
36 | OCC1O[C@H](O)C(Cl)C(O)C1O (some centres undefined) | inactive | inactive
37 | O=C(Nc1ccncc1)c1cc([N+](=O)[O-])ccc1Cl | inactive | inactive
38 | C=CCCCCCCCCC(=O)O | inactive | inactive
39 | CC[C@H]1OC(=O)[C@H](C)[C@@H](O[C@H]2C[C@@](C)(OC)[C@@H](O)[C@H](C)O2)[C@H](C)[C@@H](O[C@@H]2O[C@H](C)C[C@H](N(C)C)[C@H]2O)[C@](C)(O)C[C@@H](C)C(=O)[C@H](C)[C@@H](O)[C@]1(C)O | inactive | inactive
40 | CCCCC#Cc1nc(NC)c2ncn([C@@H]3O[C@H](CO)[C@@H](O)[C@H]3O)c2n1 | inactive | inactive
41 | CN1C2CCC1CC(OC(=O)C(O)c1ccccc1)C2 (centres undefined) | inactive | inactive
42 | COc1cc(OC)cc(-c2cc3cnc(N)nc3nc2NC(=O)NC(C)(C)C)c1 | inactive | inactive
43 | OC[C@H]1O[C@@H](n2cnc3c(NC4CCCC4)ncnc32)[C@H](O)[C@@H]1O | inactive | inactive
44 | NCCCCCCCCCCN | inactive | inactive
45 | C=CC(N)CCC(=O)O (centres undefined) | inactive | inactive
46 | CN1CCc2cc(NC(=O)Nc3cccnc3)ccc21 | inactive | inactive

Row | SMILES | Potency [1] | Potency [2]
47 | CC(C)NC[C@H](O)COc1cccc2[nH]ccc12 | inactive | inactive
48 | CCCCCCCCc1ccc(-c2ccc(C(=O)O)cc2)cc1 | inactive | inactive
49 | CNc1ncnc2c1ncn2[C@@H]1O[C@H](CO)[C@@H](O)[C@H]1O | inactive | inactive
50 | COc1ccc(-c2cc(=S)ss2)cc1 | 11.4 µM (active) | inactive
51 | CC(C)CC(NP(=O)(O)O[C@@H]1O[C@@H](C)[C@H](O)[C@@H](O)[C@H]1O)C(=O)NC(Cc1c[nH]c2ccccc12)C(=O)O (some centres undefined) | inactive | inactive
52 | O=C(CCc1ccncc1)NNC(=O)N1Cc2ccccc2Oc2ccc(Cl)cc21 | inactive | inactive
53 | O=C1NC(O)=NC1(c1ccccc1)c1ccccc1 | inactive | inactive
54 | COc1ccc(/C=C2\COc3ccc(C)cc3C2=O)cc1O | inactive | inactive
55 | COc1cc(C(O)CO)ccc1OS(=O)(=O)O (centres undefined) | inactive | inactive
56 | COCCOc1cc2nc[nH]c(=O)c2cc1OCCOC | inactive | inactive
57 | S=C(S)OC1CC2CC1C1CCCC21 (centres undefined) | inactive | inactive
58 | Cc1cc(NC(=O)Nc2ccc3c(ccn3C)c2)sn1 | inactive | inactive
59 | CO[C@@]1(NC(=O)Cc2cccs2)C(=O)N2C(C(=O)O)=C(COC(N)=O)CS[C@@H]21 | 6.4 µM (active) | inactive
60 | O=C1NC(=O)/C(=C/c2ccc3nccnc3c2)S1 | inactive | inactive
61 | Nc1nc(Cl)nc2c1ncn2[C@@H]1O[C@H](COP(=O)(O)OP(=O)(O)OP(=O)(O)O)[C@@H](O)[C@H]1O | inactive | inactive
62 | N.N.O=C(O)C1(C(=O)O)CCC1.[Pt] | inactive | 22.7 µM (active)
63 | O=S(=O)(c1cccc2c(I)cccc12)N1CCCNCC1 | inactive | inactive
64 | CN1CCc2ccccc2Cc2[nH]c3ccccc3c2CC1 | inactive | inactive
65 | CCCCCCCCCCCCCCCC(=O)OC(C)C | inactive | inactive
66 | Nc1nc(OCC2CCCCC2)c2[nH]cnc2n1 | inactive | inactive
67 | O=P(O)(O)C(Cl)(Cl)P(=O)(O)O | inactive | inactive
68 | O=c1[nH]c2cc(C(F)(F)F)ccc2n1-c1cc(C(F)(F)F)ccc1O | inactive | inactive
69 | CC(C)Cc1ccc([C@H](C)C(=O)O)cc1 | inactive | inactive

Row | SMILES | Potency [1] | Potency [2]
70 | NC[C@H]1O[C@@H](n2cnc3c(N)ncnc32)[C@H](O)[C@@H]1O | inactive | inactive
71 | Fc1ccc(C(OCCCc2cnc[nH]2)c2ccc(F)cc2)cc1 | inactive | inactive
72 | COCCOc1cc2ncnc(Cl)c2cc1OCCOC | inactive | inactive
73 | CC[C@@H](C)[C@H]1O[C@]2(CC[C@H]1C)C[C@@H]1C[C@@H](CC=C(C)[C@@H](O[C@H]3C[C@H](OC)[C@@H](O[C@H]4C[C@H](OC)[C@@H](O)[C@H](C)O4)[C@H](C)O3)[C@@H](C)C=CC=C3CO[C@@H]4[C@H](O)C(C)=C[C@@H](C(=O)O1)[C@]34O)O2 | inactive | inactive
74 | CC12C(=O)OC(=O)C1(C)C1CCC2O1 (centres undefined) | inactive | inactive
75 | CC(C(=O)O)c1ccc(C(=O)c2cccs2)cc1 (centres undefined) | inactive | inactive
76 | CCCSc1ccc2nc(NC(=O)OC)[nH]c2c1 | inactive | inactive
77 | c1ccc(-c2ccccn2)nc1 | inactive | inactive
78 | CN1C2CC(OC(=O)[C@H](CO)c3ccccc3)CC1C1OC12 (some centres undefined) | inactive | inactive
79 | O=[N+]([O-])c1ccc2c(c1)S(=O)(=O)C=C2 | inactive | inactive
80 | COC1=C(OC)C(=O)c2ccccc2C1=O | inactive | inactive
81 | O=C(c1ccc(OCCCc2cnc[nH]2)cc1)C1CC1 | inactive | inactive
82 | CN(C)[C@@H]1C(=O)C(C(=O)NCN2CCCC2)=C(O)[C@@]2(O)C(=O)C3=C(O)c4c(O)cccc4[C@@](C)(O)C3C[C@@H]12 (some centres undefined) | inactive | inactive
83 | COc1ccc(NC(=O)/C=C/c2ccc(Cl)cc2)cc1 | inactive | inactive
84 | COc1ccc2c(c1)CCC1C2CC[C@@]2(C)C1CC[C@@H]2NCCCCCCN1C(=O)CCC1=O (some centres undefined) | inactive | inactive
85 | CC(C(=O)O)c1ccc(C(=O)c2ccccc2)s1 (centres undefined) | inactive | inactive
86 | CCN1/C(=C/C(C)=O)Sc2ccc(OC)cc21 | inactive | inactive
87 | CCCCCCCCCCCCCCCCCCN(CCCCCCCCCCCCCCCCCC)CCCN(CCO)CCO | inactive | inactive
88 | Nc1ncnc2c1ncn2[C@@H]1O[C@H](COP(=O)(O)CP(=O)(O)OP(=O)(O)O)[C@@H](O)[C@H]1O | inactive | inactive
89 | CC(C)c1cccc(C(C)C)c1N1C(=O)c2ccc(O)cc2C1=O | inactive | inactive
90 | COc1cc2c3cc1Oc1cc(ccc1O)C[C@@H]1c4c(cc(OC)c(O)c4Oc4ccc(cc4)C[C@@H]3N(C)CC2)CC[N+]1(C)C | inactive | inactive

Source: PubChem BioAssay (NCATS)
